# Test results from PubChem BioAssay AID504329 (Southern Research Specialized Biocontainment Screening …, 2011).
# The campaign covered roughly 340,000 compounds. About 1,000 (0.29%) were called active. No stated cut-off is given here; in the data, inconclusive means inhibition above about 27% without an active follow-up result; inactive means below that. These entries were drawn from the full list. Results with a measured potency or affinity are listed apart.
# Assay: H1N1 influenza NS1A inhibitors, functional cell based assay (AID 504329)
# Conditions: percent inhibition, at 12.5 µM, active compounds read high
row,Structure (SMILES),inhibition
1,CCOC(=O)C(C#N)=C1CCN(Cc2ccccc2)CC1,-28.1% (inactive)
2,CCOC(=O)/C(C#N)=C1\C(=O)N(Cc2ccccc2)c2ccccc21,13.1% (inactive)
3,O=C(N/N=C/c1cn(-c2ccccc2)nc1-c1cccnc1)c1ccccc1,-7.1% (inactive)
4,O=C(c1ccc2ccccc2n1)N1CCN(c2ccccc2)CC1,-4.44% (inactive)
5,COc1ccc(Nc2ccc3c(c2)=NC2(CCCCC2)[N+]=3[O-])cc1,26.2% (inactive)
6,COc1ccc(NC2=NC3(CCCCC3)N=C(N)N2)cc1,-15.4% (inactive)
7,Cc1ccc(NC(=O)c2ccc(Nc3c([N+](=O)[O-])cc([N+](=O)[O-])cc3[N+](=O)[O-])cc2)cc1,2.68% (inactive)
8,CC(=O)c1ccc(Nc2c([N+](=O)[O-])ccc3nonc23)cc1,6.86% (inactive)
9,COC(=O)C1=C(c2cccc(OC)c2OC)C[C@@H]2CC[C@H]1N2C(=O)NCCS(C)=O (some centres not stated),-8.82% (inactive)
10,CC1Cc2ccccc2N1C(=O)COC(=O)c1ccc(Cl)c(S(=O)(=O)N2CCOCC2)c1 (configuration not stated),9.33% (inactive)
11,COC(=O)c1nnn(-c2cccc(Cl)c2)c1C(=O)OC,-5.37% (inactive)
12,O=C(CN(Cc1ccc(F)cc1)C(=O)CCC(=O)Nc1nccs1)NCC1CCCO1 (configuration not stated),-15.5% (inactive)
13,O=C(Nc1cccc(-n2cnnn2)c1)c1ccc(C(F)(F)F)cc1,-1.71% (inactive)
14,Cc1ccc(S(=O)(=O)c2nc(N3CCOCC3)sc2Cl)cc1,-3.55% (inactive)
15,CC(=O)Nc1ccc(N2N=C(C)C(N=Nc3ccccc3)C2=O)cc1 (configuration not stated),22.2% (inactive)
16,CC1=NN(c2ccccc2)C(=O)C1N=Nc1ccc(S(N)(=O)=O)cc1 (configuration not stated),1.05% (inactive)
17,CC1=NN(c2ccccc2)C(=O)C1N=Nc1ccccc1 (configuration not stated),-6.95% (inactive)
18,CC1=NN(c2ccccc2)C(=O)C1N=Nc1cccc(O)c1 (configuration not stated),0.04% (inactive)
19,COc1ccc(N2CCN(c3nc4c(C)cccn4c(=O)c3C=C(C#N)C#N)CC2)cc1,-22.9% (inactive)
20,O=C(NNC(=O)c1cccs1)c1ccncc1,-2.62% (inactive)
21,COc1ccc([C@H]2CC(=O)C=C(c3cccc4c3sc3ccccc34)C2)cc1OC,7.03% (inactive)
22,Nc1nc(NC(=O)c2ccco2)nn1-c1ccccc1,5.18% (inactive)

row,Structure (SMILES),inhibition
1,Nc1nc(NC(=O)c2ccccc2)nn1-c1ccccc1,-6.76% (inactive)
2,CCCc1cc(N2CCCC(C(=O)NCC)C2)n2ncnc2n1 (configuration not stated),-10% (inactive)
3,NC(=O)C1(N2CCCCC2)CCN(c2ccc3nnc(-c4ccccc4)n3n2)CC1,-13.3% (inactive)
4,Cc1cc2ccccn2c1C(=O)c1cccc([N+](=O)[O-])c1,4.98% (inactive)
5,COC(=O)c1cc(C(=O)c2c(C)cc3ccccn23)cc([N+](=O)[O-])c1,16.9% (inactive)
6,O=C(NCCC1=CCCCC1)C(=O)NCCc1ccc(Cl)cc1,1.14% (inactive)
7,C=CC[C@@H](CC(=O)N[C@@H](CO)Cc1ccccc1)C(=O)N[C@H](C)COC(=O)[C@@H](CC=C)Cc1ccc(F)cc1,-3.08% (inactive)
8,CCOC(=O)/C(=N\Nc1ncnc2ccccc12)c1ccc(C)cc1,12.6% (inactive)
9,COc1ccc(/C(=N/Nc2ncnc3ccccc23)C(=O)O)cc1,5.64% (inactive)
10,O=C(NCc1ccccn1)Nc1cc(Cl)ccc1Cl,-13.2% (inactive)
11,COc1ccc(CNC(=O)Cn2cc(C(F)(F)F)ccc2=O)cc1,-8.07% (inactive)
12,CN(C)c1ccc(C=C2C(=O)OC(C)(C)OC2=O)cc1,0.66% (inactive)
13,CN(C)c1ccc(/C=C2\C(=O)NC(=O)N(Cc3ccc(F)cc3)C2=O)cc1,-0.15% (inactive)
14,COc1ccc(/C=C2/C(=O)N(Cc3ccccc3)N=C2C)cc1,-0.08% (inactive)
15,CC1=NN(CCC#N)C(=O)/C1=C/c1ccc(N(C)C)cc1,18.1% (inactive)
16,COc1ccc(CCC(=O)OCC(=O)Nc2ccccc2OC(F)F)cc1OC,-3.13% (inactive)
17,CCOC(=O)C(NC(C)=O)(Nc1ccc(S(=O)(=O)Nc2nccs2)cc1)C(F)(F)F (configuration not stated),-7.42% (inactive)
18,Cc1cccc(-n2c(O)c(C=Nc3cc(O)ccc3C)c3ccccc3c2=O)n1,3.61% (inactive)
19,COc1cc(C2C(C(C)=O)=C(O)C(=O)N2CCN(C)C)ccc1O (configuration not stated),-16% (inactive)
20,O=C(COC(=O)c1n[nH]c(=O)c2ccccc12)NC1CCCCC1,-3.19% (inactive)
21,COc1cc(NC(=O)CSCc2ccc(Cl)cc2)c(C(=O)O)cc1OC,-10.8% (inactive)
22,O=C(Cc1n[nH]c(=O)c2ccccc12)Nc1cc(Cl)ccc1-n1cncn1,-5.46% (inactive)

row,Structure (SMILES),inhibition
1,COc1ccc(C(=O)N/N=C/c2ccc(OC)c(COc3ccc(F)cc3)c2)cc1,-7.91% (inactive)
2,COc1ccc(C(=O)N/N=C/c2ccc(OC)c(COc3ccccc3)c2)cc1,-10.8% (inactive)
3,CCC(CC)NC(=O)CO/N=C/c1ccc(Cl)cc1Cl,2.24% (inactive)
4,O=C(O)C1C2C=CC(C2)C1C(=O)NCCCN1CCOCC1 (configuration not stated),-16.9% (inactive)
5,C[C@H](CO)N1C[C@H](C)[C@@H](CN(C)S(=O)(=O)c2cccs2)Oc2ccc(NC(=O)c3ccncc3)cc2C1=O,-5.12% (inactive)
6,CCN(CC)Cc1cc(C(=O)O)c(-c2ccccc2)o1,-10.3% (inactive)
7,CCOC(=O)C1CCCN(c2nc3ccccc3nc2NS(=O)(=O)c2ccc(C)cc2)C1 (configuration not stated),-25.9% (inactive)
8,NC(=O)C1CCN(C2=C(NS(=O)(=O)c3ccc(Br)cc3)C(=O)c3ccccc3C2=O)CC1,23.9% (inactive)
9,CCN1CCN(C2=C(NS(=O)(=O)c3ccc(Br)cc3)C(=O)c3ccccc3C2=O)CC1,5.79% (inactive)
10,CC(=O)Nc1ccc(S(=O)(=O)NC2=C(N3CCN(C)CC3)C(=O)c3ccccc3C2=O)cc1,7.96% (inactive)
11,CC1CCCN(C2=C(NS(=O)(=O)c3ccc(Cl)cc3)C(=O)c3ccccc3C2=O)C1 (configuration not stated),3.15% (inactive)
12,CCOC(=O)C1CCN(C2=C(NS(=O)(=O)c3ccc(Cl)cc3)C(=O)c3ccccc3C2=O)CC1,-27.4% (inactive)
13,CCOC(=O)C1CCN(C2=C(NS(=O)(=O)c3ccc(Br)cc3)C(=O)c3ccccc3C2=O)CC1,27.6% (inactive)
14,NC(=O)C1CCN(C2=C(NS(=O)(=O)c3ccc(Cl)cc3)C(=O)c3ccccc3C2=O)CC1,-27.5% (inactive)
15,CCCN(CC(=O)Nc1ccccc1C)C(=O)CCNC(=O)c1ccccc1Cl,0.78% (inactive)
16,O=C(c1ccccc1)N1CCCC(C(=O)N2CCc3ccccc3C2)C1 (configuration not stated),-4.42% (inactive)
17,Cc1ccc(C)c(NCc2n[nH]c(=S)n2-c2ccccc2)c1,-0.26% (inactive)
18,O=C(OC(C(=O)NCC1CCCO1)c1ccccn1)c1cccs1 (configuration not stated),-1.32% (inactive)
19,COc1ccc(NC(=O)COC(=O)CN2C(=O)C3CCCCC3C2=O)cc1OC (configuration not stated),-0.56% (inactive)
20,CC(C)C[C@H](NC(=O)C1CCN(C(=O)[C@H](Cc2ccccc2)NC(=O)OC(C)(C)C)CC1)C(=O)O,-7.8% (inactive)
21,COC(=O)CCC(=O)N(CCN(Cc1ccccc1)C(=O)CCC(=O)OC)Cc1ccccc1,8.88% (inactive)
22,Cc1ccc(N=Nc2c(O)[nH]c(=O)[nH]c2=O)cc1S(=O)(=O)Nc1ccc(Br)cc1,9.19% (inactive)

row,Structure (SMILES),inhibition
1,CCc1ccc(NC(=O)CN(c2ccc(OC)cc2)S(=O)(=O)c2c(C)[nH]c(=O)[nH]c2=O)cc1,2.97% (inactive)
2,CN1CCN(c2ccc(S(=O)(=O)N3CCCCC3)cc2NC(=O)COc2ccc(F)cc2)CC1,-7.14% (inactive)
3,C[n+]1cccc(C2C(C#N)=C(N)Oc3c2ccc2ccccc32)c1 (configuration not stated),-17.7% (inactive)
4,CCOC(=O)C1=C(C)OC(N)=C(C#N)C1c1cc2cc(C)ccc2nc1N1CCCCC1 (configuration not stated),-5.59% (inactive)
5,COc1cc(C2C(C#N)=C(N)Oc3c2ccc2ccccc32)ccc1OCC(=O)Nc1ccc(C)cc1 (configuration not stated),1.8% (inactive)
6,N#CC1=C(N)Oc2c(ccc3cccnc23)C1c1ccccc1 (configuration not stated),25.4% (inactive)
7,CC(=O)C1=C(C)OC(N)=C(C#N)C1c1cc2cccc(C)c2nc1Cl (configuration not stated),-6.22% (inactive)
8,COc1ccc(C2C(C#N)=C(N)Oc3c2ccc2cccnc32)cc1OC (configuration not stated),-15.7% (inactive)
9,CCc1ccc(C2C(C#N)=C(N)Oc3cc(N)ccc32)cc1 (configuration not stated),0.13% (inactive)
10,COC(=O)C1=C(C)OC(N)=C(C#N)C1c1cc2cc(C)ccc2nc1Cl (configuration not stated),11.8% (inactive)
11,CC(C)(C)c1ccc(CN(Cc2ccccc2)C(c2ccccn2)c2nnnn2C(C)(C)C)cc1 (configuration not stated),9.19% (inactive)
12,C[C@H](CO)N1C[C@H](C)[C@@H](CN(C)Cc2ccc(-c3ccccc3)cc2)Oc2c(NC(=O)Cc3ccccc3)cccc2C1=O,11.9% (inactive)
13,CC(=O)Nc1ccc(Br)cc1C(=O)C(=O)O,2.32% (inactive)
14,C=CCc1c(C)[nH]c(=O)[nH]c1=O,-3.62% (inactive)
15,Cc1noc(C)c1NC(=O)N(C)C[C@H]1Oc2ccc(NC(=O)NC(C)C)cc2C(=O)N([C@H](C)CO)C[C@@H]1C,-14.8% (inactive)
16,CCCn1c(N)c(C(=O)CSc2nnc3n2CCCCC3)c(=O)n(C)c1=O,-16.1% (inactive)
17,CC(C)CNS(=O)(=O)c1cc(C(=O)OC2CCOC2=O)c(Cl)cc1Cl (configuration not stated),-8.56% (inactive)
18,COc1ccccc1C(CNc1ncccc1[N+](=O)[O-])N(C)C (configuration not stated),-0.51% (inactive)
19,COc1ccccc1CNc1ncccc1[N+](=O)[O-],-1.95% (inactive)
20,CC(=O)c1ccc2c(c1)C1C(Cl)C(Sc3ccccc3[N+](=O)[O-])CC1C(C(=O)O)N2 (configuration not stated),27.9% (inactive)
21,CC(=O)c1ccc2c(c1)C1C(Cl)C(Sc3ccccc3[N+](=O)[O-])CC1C(c1ccccc1)N2 (configuration not stated),-9.68% (inactive)
